# The full ranking holds about 33,000 sequences; the median of “E-score (-0.5 to 0.5)” is about -8e-05, and the highest 2% start at about 0.23. The sample holds the highest values, similar sequences and a random draw of the others, so the mix is not that of the screen.
# Biological target: T1, Nrg2 (UniProt P38082)
# T1 sequence: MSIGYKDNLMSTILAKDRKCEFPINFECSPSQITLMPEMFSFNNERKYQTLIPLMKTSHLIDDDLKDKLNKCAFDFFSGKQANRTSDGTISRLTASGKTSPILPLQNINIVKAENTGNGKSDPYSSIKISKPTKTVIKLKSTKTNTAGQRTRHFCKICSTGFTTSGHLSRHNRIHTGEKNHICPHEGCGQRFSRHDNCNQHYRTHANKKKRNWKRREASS
# Assay: PBM E-score (8-mer binding enrichment) (E-score (-0.5 to 0.5)); higher = stronger / more preferred TF binding
# Settings: protein concentration: 100 nM; construct: GST-full length
# Description: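 Universal 'all 10-mer' protein binding microarrays (Agilent AMADID 015681) probed with GST-tagged S. cerevisiae TFs (full-length or DBD) made by in vitro transcription/translation (PURExpress), about 100-200 nM. Bound TF was detected with fluorescent anti-GST. Each ungapped 8-mer (which stands for itself and its reverse complement) is scored by the PBM enrichment score (E-score), a modified Wilcoxon-Mann-Whitney statistic from -0.5 to +0.5, computed with the Universal PBM Analysis Suite. Scale: above 0.35 generally sequence-specific binding.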
row,Sequence,PBM E-score
1,CTCTTGAA,-0.0353
2,GTTATTCA,0.105
3,AGGCTTTG,-0.058
4,CGGGTGAA,0.16
5,GTCATTAA,0.25
6,ATACAATA,0.239
7,GTCAGGGA,0.18
8,ACAACGGT,-0.0246
9,AAAGGGCG,0.0812
10,ATCGATAC,0.133
11,CGCGGGCA,0.281
12,AACCCGTA,-0.0217
13,GGATAACC,-0.141
14,ACGGCGCG,0.214
15,ACCCGCGC,0.229
16,CGTAGGAA,-0.0744
17,ACTGTTTA,-0.0842
18,CTGTTCGC,0.0452
19,CTCATTAA,0.173
20,AAACTAGA,-0.0323
21,AAGGGTCA,0.149
22,CTTGCGCC,-0.0573
23,CAATACAA,0.275
24,CATCTCAG,0.23
25,CCTTAGAA,-0.0241

row,Sequence,PBM E-score
1,ACTAAGAA,0.221
2,AATCGCGA,0.185
3,CAGAGCGC,-0.213
4,ATATCTTG,0.0388
5,CTAGGCAC,-0.162
6,AGGGTCGG,0.0394
7,GAACTGTC,0.0447
8,AGAGGGTC,-0.0416
9,ACGTGGTG,-0.139
10,ACGTTGAC,-0.00444
11,GGAGTGAC,0.102
12,AGACATTC,-0.0988
13,CGCATATC,0.293
14,CCAGTTTC,0.0541
15,ATGTCCGG,0.0983
16,GGACCCGA,0.0929
17,ACGGACAA,0.233
18,CTTCGAAC,0.108
19,GCTACCCA,-0.152
20,TTAACAAA,0.094
21,ACGCGACC,-0.0575
22,ATACATAT,0.235
23,AACCCTGA,0.385
24,AACCCCTG,0.055
25,CGGGTCAA,-0.0478

row,Sequence,PBM E-score
1,GTCAGCAC,-0.0154
2,ACGAGGGC,0.0428
3,AAATAGAC,0.165
4,ACCTATAA,-0.112
5,CAAGAGAG,-0.0197
6,CATCCACA,0.0702
7,TGAGTCAA,0.0756
8,AATGCGCA,0.296
9,CACCGGGG,-0.413
10,AGTATGAC,0.0675
11,CTCATCAG,0.247
12,CGCATGCA,0.246
13,GGCGGGGA,0.249
14,CTCGGTCA,-0.0604
15,ATTTCCCA,0.153
16,ACGAGGAC,-0.0285
17,ATACGCAA,0.232
18,CAATTTCC,0.108
19,ATGGGGTA,0.127
20,ACGTTTCC,-0.16
21,ACGAAACA,0.0539
22,CAAACGCG,0.0917
23,ATGCTCGG,0.117
24,CCCTGGAC,0.295
25,AGGGACAC,0.204

row,Sequence,PBM E-score
1,ATTCGTTA,0.165
2,GCTGGAAC,-0.144
3,AATATGGA,0.0669
4,CTTTGTTC,0.0376
5,AGCACAAC,0.0937
6,AGTATTAG,0.273
7,ATGAGAGC,0.00785
8,ATTTTGAC,0.232
9,AAGTTGGA,0.134
10,CCCCCTGA,-0.00244
11,CTCGATTC,0.15
12,AGACGCTA,-0.138
13,ACCGCATC,0.159
14,AGCGGTAG,-0.196
15,ATCTATGG,-0.0899
16,CGCTAGCC,-0.255
17,AACATAAA,-0.0006
18,GAACTAGA,0.0203
19,GCGGGTCC,-0.0518
20,GAAACACC,0.0146
21,CCTATCAC,-0.00258
22,AGATTGCG,0.00885
23,AACTTTGT,0.251
24,TAATAAGA,0.0444
25,CCCCTGGC,0.11

row,Sequence,PBM E-score
1,GCGTGAGA,0.297
2,ACCCCTAG,0.153
3,GACAGGGA,0.252
4,AATTTGAC,0.127
5,ATAGAAGA,-0.158
6,CGAGCGAC,-0.0894
7,AGAGCGAG,-0.0653
8,ATCAAACC,0.123
9,GCAACATA,0.0428
10,AGTGCTAG,-0.0309
11,GACATACA,0.246
12,CCGAAACA,0.102
13,CGGGTGCA,-0.0669
14,CGCGGATA,0.246
15,ATATAGTC,0.196
16,GTTATAAA,0.0259
17,ATCCCCTA,0.0411
18,ACCGCGCT,0.0712
19,GAAATGCA,0.055
20,AATCCCTA,0.154
21,ACTAGGAA,-0.094
22,AGCGCACA,0.137
23,AATCTAAC,0.0101
24,GTCACGGA,-0.00114
25,GAACGCTC,-0.107

row,Sequence,PBM E-score
1,ATTCGGGG,0.243
2,AAGCCACA,-0.101
3,TAGAGCTA,-0.161
4,ATGTCCCA,-0.0945
5,GTTTAATA,0.198
6,ACGATACA,-0.0148
7,AAGGGCCT,0.0464
8,AAACAAAC,-0.0324
9,AGAATCAT,0.0757
10,ACCCTAGT,-0.0371
11,GGCGCGAC,0.149
12,AATCCCCT,0.0153
13,CTTTGGAA,-0.152
14,AAGACGTG,-0.0832
15,ACCGTTCA,-0.164
16,CGGTTGAA,0.101
17,ACGAACGC,0.267
18,ACAATACC,0.291
19,AAATATTG,0.204
20,AAGAGATT,0.00595
21,CTTGCAAG,0.181
22,AAAAGTCG,0.0204
23,CGCTCGGC,0.0597
24,ACACTGCT,-0.0746
25,CCATGAGC,-0.047

row,Sequence,PBM E-score
1,GGGACGAA,0.0439
2,GAATCCTC,-0.1
3,ATTCGACC,-0.0786
4,ATAGTAGC,0.25
5,TCTCTAAA,-0.134
6,ATATTAAA,0.29
7,AACCCATA,0.24
8,ACGGTCCG,-0.231
9,AAACAGTG,0.167
10,GGCCCTGA,0.24
11,AATAAAGT,0.252
12,TATCGAAA,0.255
13,GGTATTTA,0.0832
14,GCATAGTA,0.23
15,GAACCCAA,0.0482
16,ATAATCCG,0.0659
17,CGTTAAAC,0.0981
18,ATACATGC,-0.0508
19,ATTGGTCA,0.0477
20,CGTGAAGA,-0.0995
21,AAGGAGAC,-0.156
22,CAGATGGC,-0.107

# Reference: the supplement of paper PMC3334620
